# Unmarked numbers belong to inactive results. Inconclusive results are not listed. Where a call stands in place of a potency, no number is given. Active and inactive are the calls of the source. Unless noted, the call rests on the fitted dose curve; in most records, active means well fitted curve in the direction sought with a large enough effect; inconclusive means small, poorly fitted or top-dose-only effect, or another doubt; inactive means no such curve, though single readings can be large; an effect the other way counts as inactive or inconclusive.
# Legend:
# [1] = biological target: Rap guanine nucleotide exchange factor 3 (Homo sapiens) (UniProt O95398); assay: Counterscreen qHTS for antagonist of cAMP-regulated guanine nucleotide exchange factor 3 (EPAC1) (AID 1645888);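 further: fluorescence loss as bound BODIPY-GDP is released from Rap1B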
# Chain of Rap guanine nucleotide exchange factor 3 (Homo sapiens) (O95398 whole entry, looked up): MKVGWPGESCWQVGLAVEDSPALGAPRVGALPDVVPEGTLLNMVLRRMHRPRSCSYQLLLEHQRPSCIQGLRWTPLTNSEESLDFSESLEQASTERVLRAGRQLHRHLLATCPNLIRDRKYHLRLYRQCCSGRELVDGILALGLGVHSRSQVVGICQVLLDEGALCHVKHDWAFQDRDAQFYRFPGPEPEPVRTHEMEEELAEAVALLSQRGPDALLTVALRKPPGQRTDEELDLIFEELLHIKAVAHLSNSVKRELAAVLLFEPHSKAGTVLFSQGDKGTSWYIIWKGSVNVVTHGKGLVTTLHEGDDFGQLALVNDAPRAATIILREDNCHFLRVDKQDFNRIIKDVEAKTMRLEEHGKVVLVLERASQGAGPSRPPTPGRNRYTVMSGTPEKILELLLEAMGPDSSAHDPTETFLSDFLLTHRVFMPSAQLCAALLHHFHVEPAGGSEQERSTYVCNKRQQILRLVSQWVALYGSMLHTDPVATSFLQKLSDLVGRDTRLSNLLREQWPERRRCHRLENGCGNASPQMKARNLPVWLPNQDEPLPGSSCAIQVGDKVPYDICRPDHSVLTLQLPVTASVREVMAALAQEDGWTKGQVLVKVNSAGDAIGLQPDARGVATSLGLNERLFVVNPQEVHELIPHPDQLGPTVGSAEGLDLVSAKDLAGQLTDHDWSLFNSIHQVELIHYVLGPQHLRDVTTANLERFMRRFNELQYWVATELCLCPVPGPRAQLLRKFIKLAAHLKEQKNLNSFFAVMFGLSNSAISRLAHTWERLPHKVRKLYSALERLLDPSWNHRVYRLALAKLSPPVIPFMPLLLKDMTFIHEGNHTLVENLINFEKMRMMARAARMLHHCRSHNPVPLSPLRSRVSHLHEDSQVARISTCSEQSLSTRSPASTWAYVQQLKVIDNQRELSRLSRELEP
# In short: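 Rap1B–BODIPY-GDP (250 nM) with 50 uM GDP; compounds pin-transferred to 9.74 nM–152 uM final (activator) or from 7.32 nM upwards (inhibitor). Fluorescence Ex/Em 480/540 nm read at 5 and 30 min, then after adding cAMP or buffer, at room temperature.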
# [2] = biological target: Cytochrome P450 1A2 (Homo sapiens) (UniProt P05177); assay: p450-cyp1a2 (AID 410; calls by dose curve; further: potency means the concentration at half of the fitted maximal effect)
# Chain of Cytochrome P450 1A2 (Homo sapiens) (P05177 whole entry, looked up): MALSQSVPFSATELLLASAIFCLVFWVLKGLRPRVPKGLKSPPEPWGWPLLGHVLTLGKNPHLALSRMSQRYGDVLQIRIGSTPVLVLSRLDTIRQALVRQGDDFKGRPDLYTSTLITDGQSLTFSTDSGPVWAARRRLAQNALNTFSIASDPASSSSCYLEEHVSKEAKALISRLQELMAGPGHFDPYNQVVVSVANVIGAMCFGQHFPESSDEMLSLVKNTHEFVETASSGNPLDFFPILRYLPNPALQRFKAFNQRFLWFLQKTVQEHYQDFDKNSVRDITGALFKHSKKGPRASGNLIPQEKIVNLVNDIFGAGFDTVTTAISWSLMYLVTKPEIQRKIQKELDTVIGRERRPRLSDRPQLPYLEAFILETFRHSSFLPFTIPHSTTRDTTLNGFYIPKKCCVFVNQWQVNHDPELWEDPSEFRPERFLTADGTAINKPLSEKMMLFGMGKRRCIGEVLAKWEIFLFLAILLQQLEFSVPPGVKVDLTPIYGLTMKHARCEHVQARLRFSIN
# In short: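 20nM CYP1A2 with 100uM Luciferin-ME (at Km) in 100mM KPO4; compound preincubated 10 min, NADPH regeneration added, 60 min at room temperature. Luciferin quantified by luminescence after detection reagent; normalized to 57 uM furafylline.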
# [3] = Stat Signaling Pathway (AID 446; active means well fitted curve in either direction with a large enough effect, not every such curve was filed as active;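 further: ME-180 cervical cancer cells given 40 pM IL-6 alongside compound; SIE-controlled beta-lactamase reporter measured as 460/530 nm FRET emission ratio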)
# In short: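 ME-180 SIE-bla cells; overnight plating; cpd + IL-6 40 pM, 5 h, 37 C; LiveBLAzer 2.5 h RT; 460/530 nm emission ratio. Normalized to 300 pM IL-6 and 125 nM JAK inhibitor controls.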
# [4] = biological target: Glucocorticoid receptor (Homo sapiens) (UniProt P04150); assay: GR-EFC Redistribution (AID 451; calls by dose curve; further: potency means the concentration at half of the fitted maximal effect); settings: CHO-K1 GR-EFC translocation, beta-gal luminescence, 2 h
# In short: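 CHO-K1 cells expressing nuclear EA and GR-ED fragments of b-gal; compounds titrated up to 46 uM final, 2 h at 37 C. GR nuclear translocation read as complemented b-gal luminescence after 1 h RT detection.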
# [5] = biological target: 3',5'-cyclic-AMP phosphodiesterase 4B (Homo sapiens) (UniProt Q07343); assay: qHTS Assay for Inhibitors of PDE-IV (AID 607; active means well fitted activation curve with a large enough effect in the main read-out, with a control signal flat, not every such curve was filed as active)
# Chain of 3',5'-cyclic-AMP phosphodiesterase 4B (Homo sapiens) (Q07343 whole entry, looked up): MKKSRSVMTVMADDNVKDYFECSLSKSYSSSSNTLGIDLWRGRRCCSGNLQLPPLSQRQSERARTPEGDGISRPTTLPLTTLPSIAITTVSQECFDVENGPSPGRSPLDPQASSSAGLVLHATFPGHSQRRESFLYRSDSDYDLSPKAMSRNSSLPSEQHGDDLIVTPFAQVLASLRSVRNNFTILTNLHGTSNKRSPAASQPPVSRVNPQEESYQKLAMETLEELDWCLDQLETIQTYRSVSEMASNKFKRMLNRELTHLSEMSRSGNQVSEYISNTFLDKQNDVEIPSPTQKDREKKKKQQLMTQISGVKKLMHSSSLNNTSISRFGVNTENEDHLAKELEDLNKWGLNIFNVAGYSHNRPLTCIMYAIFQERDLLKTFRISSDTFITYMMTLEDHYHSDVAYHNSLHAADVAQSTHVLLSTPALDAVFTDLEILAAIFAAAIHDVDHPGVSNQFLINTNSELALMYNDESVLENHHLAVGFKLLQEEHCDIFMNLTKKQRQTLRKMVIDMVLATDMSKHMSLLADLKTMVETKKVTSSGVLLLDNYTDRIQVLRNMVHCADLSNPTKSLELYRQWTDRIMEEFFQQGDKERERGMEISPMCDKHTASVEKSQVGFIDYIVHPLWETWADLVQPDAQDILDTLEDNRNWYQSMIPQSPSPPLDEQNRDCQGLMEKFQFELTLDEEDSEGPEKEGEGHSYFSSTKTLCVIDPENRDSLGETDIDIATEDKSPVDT
# In short: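 ACTOne HEK293 cells carry a modified cAMP-gated CNG channel and express endogenous PDE4; plated 1000 cells/well, compounds up to 22.9 uM final. Membrane-potential dye fluorescence (ex 535/em 590) was read; parental cells received 10 uM forskolin + 100 uM RO 20-1724.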
# [6] = biological target: Guanine nucleotide-binding protein G(i) subunit alpha-1 (Homo sapiens) (UniProt P63096); assay: qHTS Assay for Inhibitors of RGS12 GoLoco Motif Activity (Green Fluorophore) (AID 879);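 further: negative values mean loss of peptide binding seen as reduced polarization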
# Chain of Guanine nucleotide-binding protein G(i) subunit alpha-1 (Homo sapiens) (P63096 whole entry, looked up): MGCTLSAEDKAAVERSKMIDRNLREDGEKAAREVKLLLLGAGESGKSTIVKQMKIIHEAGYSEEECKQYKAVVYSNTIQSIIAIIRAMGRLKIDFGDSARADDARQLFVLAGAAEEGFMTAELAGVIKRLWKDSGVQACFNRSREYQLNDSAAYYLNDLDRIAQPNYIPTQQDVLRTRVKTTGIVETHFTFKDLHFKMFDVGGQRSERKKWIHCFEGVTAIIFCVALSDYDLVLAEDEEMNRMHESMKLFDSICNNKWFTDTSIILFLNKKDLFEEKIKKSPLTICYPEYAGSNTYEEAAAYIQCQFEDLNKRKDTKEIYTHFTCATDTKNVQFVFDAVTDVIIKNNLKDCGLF
# In short: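 Fluorescence polarization assay: 50 nM Gαi1 with 10 nM FITC-labeled RGS12 GoLoco peptide in 10 mM Tris pH 7.5, 150 mM NaCl, 0.1 mM GDP, 0.05% NP40, 10 min at room temperature with compound.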
# [7] = biological target: Cytochrome P450 3A4 (Homo sapiens) (UniProt P08684); assay: qHTS Assay for Activators of Cytochrome P450 3A4 (AID 885); further: nearly all actives have a fitted effect of over 65% in size
# In short: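 20nM CYP3A4 + 25uM Luciferin-PPXE (=KM), 200mM KPO4; cpd 10 min RT; NADPH regen, 60 min RT; stop w/ detection buffer, 20 min; luminescence. Normalized to 57 uM ketoconazole.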
# [8] = qHTS Assay for Identification of Small Molecule Antagonists for Thrombopoietin (TPO) Signaling Pathway (AID 918); settings: TPO-dependent cell signaling reporter, antagonist mode; further: potency means the concentration at half of the fitted maximal effect; nearly all actives have a fitted effect of over 60% in size
# In short: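 Murine Ba/F3 cells expressing human TPO receptor and a Glycoprotein IIb promoter-luciferase reporter, IL-3-starved overnight, treated with compound plus TPO at EC50 (26 pM final). After 24 h at 37 C, luminescence read to detect inhibitors.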
# [9] = biological target: Pyruvate kinase (Leishmania mexicana) (UniProt Q27686); assay: qHTS Validation Assay for Inhibitors of Leishmania Mexicana Pyruvate Kinase (AID 945)
# Chain of Pyruvate kinase (Leishmania mexicana) (Q27686 2-499 E452W): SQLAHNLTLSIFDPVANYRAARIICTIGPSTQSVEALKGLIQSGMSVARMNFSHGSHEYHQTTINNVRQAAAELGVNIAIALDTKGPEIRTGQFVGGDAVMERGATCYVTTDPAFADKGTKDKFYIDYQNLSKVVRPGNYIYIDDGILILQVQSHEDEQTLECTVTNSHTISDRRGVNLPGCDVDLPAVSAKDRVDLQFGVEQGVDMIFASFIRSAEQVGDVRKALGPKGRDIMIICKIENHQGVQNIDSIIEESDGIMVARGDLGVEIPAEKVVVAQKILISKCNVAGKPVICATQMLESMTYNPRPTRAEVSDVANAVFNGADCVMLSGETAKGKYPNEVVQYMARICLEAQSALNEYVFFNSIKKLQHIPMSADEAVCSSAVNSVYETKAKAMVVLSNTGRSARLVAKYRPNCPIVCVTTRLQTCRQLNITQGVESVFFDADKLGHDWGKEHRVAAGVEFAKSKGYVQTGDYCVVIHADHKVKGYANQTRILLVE
# In short: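 An endpoint luciferase assay: 0.2 nM LmPYK E451W turns over 0.5 mM PEP with 0.1 mM ADP for 1 h at room temperature, pH 7.2, before PKLight addition. Values are normalized to DMSO-only wells.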
# [10] = biological target: Pyruvate kinase PKM (Homo sapiens) (UniProt P14618); assay: qHTS Assay for Activators of Human Muscle Pyruvate Kinase (AID 954; active means well fitted curve in the direction sought with a large enough effect, not every such curve was filed as active)
# In short: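 Luminescence from a luciferase ATP-detection/stop reagent reported PKM2 activity. Reactions contained 0.1 nM purified human enzyme, 0.5 mM PEP, 0.1 mM ADP and 7 mM MgCl2 at pH 7.2, run 1 h at RT.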
# [11] = biological target: Alpha-galactosidase A (Homo sapiens) (UniProt P06280); assay: Counterscreen for Glucocerebrosidase Inhibitors: qHTS Assay for Human alpha-Galactosidase at pH 4.5 (AID 992)
# Chain of Alpha-galactosidase A (Homo sapiens) (P06280 whole entry, looked up): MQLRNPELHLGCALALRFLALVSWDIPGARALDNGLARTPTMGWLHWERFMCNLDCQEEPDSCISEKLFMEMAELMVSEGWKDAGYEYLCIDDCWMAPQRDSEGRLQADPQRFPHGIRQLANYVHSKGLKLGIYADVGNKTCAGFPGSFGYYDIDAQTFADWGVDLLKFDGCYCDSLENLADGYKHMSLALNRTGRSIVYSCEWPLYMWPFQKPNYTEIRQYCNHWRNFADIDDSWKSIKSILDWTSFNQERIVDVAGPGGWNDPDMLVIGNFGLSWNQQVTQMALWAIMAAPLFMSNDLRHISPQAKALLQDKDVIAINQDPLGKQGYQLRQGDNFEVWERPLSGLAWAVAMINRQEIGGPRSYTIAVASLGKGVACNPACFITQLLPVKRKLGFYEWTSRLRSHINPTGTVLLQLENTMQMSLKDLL
# In short: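 Enzyme at 2 nM final was combined with compound (0.7 nM to 77 uM) and 80 uM 4-methylumbelliferyl alpha-D-galactopyranoside in 50 mM citric acid, 0.005% Tween-20, pH 4.5. After 20 min at room temperature, fluorescence was read (Ex 365/Em 440 nm); AC50 came from Hill fits.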
# [12] = biological target: alpha-glucosidase (Oryza sativa, rice) (UniProt Q653V4); assay: Counterscreen for Glucocerebrosidase Inhibitors: qHTS Assay for Rice alpha-Glucosidase at pH 5.0 (AID 997)
# In short: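 Rice alpha-glucosidase (4 nM final) with 400 uM 4-methylumbelliferyl-alpha-D-glucopyranoside in citrate buffer pH 5.0, 20 min at room temperature, stopped at pH 10; fluorescence 365/440 nm, compounds 0.7 nM–77 uM, AC50 from Hill fits.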
# [13] = biological target: DNA repair nuclease/redox regulator APEX1 (Homo sapiens) (UniProt P27695); assay: qHTS Validation Assay for Inhibitors of the Human Apurinic/apyrimidinic Endonuclease 1 (APE1) (AID 1705;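 further: TAMRA fluorescence gain over two minutes as APE1 cuts a quenched THF abasic duplex; series mostly up to about 57 µM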)
# In short: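 Activity read as rising fluorescence (598 nm emission, 525 nm excitation) from incision of a TAMRA/BHQ-2 duplex carrying a THF abasic site (50 nM). Compound and enzyme sat 15 min at RT before substrate start; signal change between first and third 60-s reads.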
# [14] = Counterscreen for APE1 Inhibitors: Fluorescent Dye Displacement Validation Assay (AID 1707)
# In short: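 Thiazole Orange displacement from dsDNA: 250 nM ThO with 50 nM TAMRA-labelled abasic-site (tetrahydrofuran) duplex in 50 mM Tris-HCl pH7.5, 50mM NaCl, 2 mM MgCl2, 0.01% Tween-20. Loss of endpoint fluorescence (ex 480 nm, em 540 nm) flags DNA binders.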
# [15] = qHTS for differential inhibitors of proliferation of Plasmodium falciparum line 7G8 (AID 1815);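 further: potency means the concentration at half of the fitted maximal effect; parasite growth measured after three days of incubation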
# [16] = qHTS for differential inhibitors of proliferation of Plasmodium falciparum line GB4 (AID 1816); settings: Potency: Plasmodium falciparum GB4 proliferation inhibition;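 further: potency means the concentration at half of the fitted maximal effect; parasite growth measured after 72 h incubation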
# [17] = qHTS for differential inhibitors of proliferation of Plasmodium falciparum line D10 (AID 1877);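 further: potency means the concentration at half of the fitted maximal effect; parasites grown with compound for 72 h before DNA staining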
# [18] = qHTS for differential inhibitors of proliferation of Plasmodium falciparum line W2 (AID 1883); settings: Potency: Plasmodium falciparum W2 proliferation inhibition;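 further: potency means the concentration at half of the fitted maximal effect; parasites grown with compound for 72 h before lysis and staining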
# [19] = qHTS for differential inhibitors of proliferation of Plasmodium falciparum line HB3 (AID 1886); settings: Potency: Plasmodium falciparum HB3 proliferation inhibition;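 further: potency means the concentration at half of the fitted maximal effect; parasites grown with compound for 72 h before SYBR Green readout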
# [20] = biological target: ATP-dependent DNA helicase Q1 (Homo sapiens) (UniProt P46063); assay: qHTS Validation Assay for Inhibitors of RecQ-Like Dna Helicase 1 (RECQ1) (AID 2353)
# Chain of ATP-dependent DNA helicase Q1 (Homo sapiens) (P46063 whole entry, looked up): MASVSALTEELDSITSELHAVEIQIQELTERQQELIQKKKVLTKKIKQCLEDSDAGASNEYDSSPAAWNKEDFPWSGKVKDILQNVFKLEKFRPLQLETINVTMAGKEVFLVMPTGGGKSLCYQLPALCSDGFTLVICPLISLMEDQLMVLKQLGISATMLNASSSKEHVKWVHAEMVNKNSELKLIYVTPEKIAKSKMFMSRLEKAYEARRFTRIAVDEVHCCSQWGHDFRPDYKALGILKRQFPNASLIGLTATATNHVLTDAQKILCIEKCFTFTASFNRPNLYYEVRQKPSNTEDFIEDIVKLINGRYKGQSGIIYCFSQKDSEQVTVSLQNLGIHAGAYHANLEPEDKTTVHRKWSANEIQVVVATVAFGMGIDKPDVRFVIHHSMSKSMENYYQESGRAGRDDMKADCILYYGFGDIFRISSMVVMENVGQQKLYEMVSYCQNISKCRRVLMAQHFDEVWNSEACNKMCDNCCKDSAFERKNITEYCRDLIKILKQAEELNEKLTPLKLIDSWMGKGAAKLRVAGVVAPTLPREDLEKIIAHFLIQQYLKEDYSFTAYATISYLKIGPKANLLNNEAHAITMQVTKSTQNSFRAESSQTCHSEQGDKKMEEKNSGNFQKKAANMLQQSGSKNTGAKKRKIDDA
# In short: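 50 nM RECQ1T1 preincubated 15 min with compound in Tris pH 8.0 buffer with MgCl2, DTT, Tween-20 and 2.5 ug/ml poly(dI-dC); started with 200 nM TAMRA/BHQ-2 forked duplex and 2 mM ATP. Unwinding read as fluorescence (525/598 nm), two reads 2 h apart.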
# [21] = biological target: M-phase phosphoprotein 8 (Homo sapiens) (UniProt Q99549); assay: qHTS Validation Assay for Inhibitors for MPP8 Chromodomain Interactions with Methylated Histone Tails (AID 488949);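 further: AlphaScreen signal from MPP8 chromodomain bound to biotinylated H3K9me3 peptide; top concentration of the series differs between compounds; nearly all actives have a fitted effect of over 55% in size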
# In short: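 AlphaScreen proximity signal from streptavidin donor and Ni-chelate acceptor beads (10 ug/mL each) reported binding of MPP8 to trimethyl-K9 H3(1-18) peptide, both at 50 nM. The complex formed 30 min before a 30 min compound exposure at room temperature, in PBS pH 7.4.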
# [22] = biological target: Transient receptor potential cation channel subfamily V member 1 (Homo sapiens) (UniProt Q8NER1); assay: HTS Assay for Compounds that Act as Enhancers of the Vanilloid Receptor 1 (AID 488979)
# Chain of Transient receptor potential cation channel subfamily V member 1 (Homo sapiens) (Q8NER1 whole entry, looked up): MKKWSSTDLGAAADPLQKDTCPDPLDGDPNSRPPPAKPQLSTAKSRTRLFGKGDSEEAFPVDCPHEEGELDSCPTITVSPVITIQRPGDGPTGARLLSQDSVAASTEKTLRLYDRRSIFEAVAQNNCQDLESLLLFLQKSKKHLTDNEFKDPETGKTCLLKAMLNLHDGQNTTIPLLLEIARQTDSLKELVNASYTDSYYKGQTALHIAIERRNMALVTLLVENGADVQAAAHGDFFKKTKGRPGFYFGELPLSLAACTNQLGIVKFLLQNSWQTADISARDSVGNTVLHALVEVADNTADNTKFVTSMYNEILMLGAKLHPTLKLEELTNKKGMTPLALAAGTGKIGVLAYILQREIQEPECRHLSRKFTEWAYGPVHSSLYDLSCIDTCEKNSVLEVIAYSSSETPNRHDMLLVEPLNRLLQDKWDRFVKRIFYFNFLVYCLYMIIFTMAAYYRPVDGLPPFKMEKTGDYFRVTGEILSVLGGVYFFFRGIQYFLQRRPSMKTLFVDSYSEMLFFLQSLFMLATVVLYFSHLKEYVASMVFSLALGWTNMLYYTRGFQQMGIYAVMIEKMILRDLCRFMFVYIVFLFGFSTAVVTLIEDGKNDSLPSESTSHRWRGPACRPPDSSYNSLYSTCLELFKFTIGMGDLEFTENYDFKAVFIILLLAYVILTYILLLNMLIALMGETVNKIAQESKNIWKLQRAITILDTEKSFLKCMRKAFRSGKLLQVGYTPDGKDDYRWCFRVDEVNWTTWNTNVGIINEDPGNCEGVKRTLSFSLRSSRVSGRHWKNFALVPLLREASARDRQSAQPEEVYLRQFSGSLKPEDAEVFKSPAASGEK
# In short: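 TRPV1 cells loaded with Fluo-8 calcium dye; compound added and Ca2+ signal (ex 480/em 520 nm) followed 3 min, then capsaicin at EC20 added and read 2 more min to detect enhancement.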
# [23] = biological target: Thyrotropin receptor (Homo sapiens) (UniProt P16473); assay: qHTS Assay for Antagonists of the Thyroid Stimulating Hormone Receptor (AID 488980); further: series mostly up to about 58 µM
# In short: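 Inhibition of cAMP raised by EC80 TSH (4 nM final) was read by HTRF, with lysate cAMP competing against cAMP-d2 for cryptate antibody after 30 min at room temperature. The cells were transfected HEK293 held in phosphodiesterase inhibitor RO 20-1724 at 70 uM.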
# [24] = biological target: Thyrotropin-releasing hormone receptor (Homo sapiens) (UniProt P34981); assay: qHTS for Small Molecule Agonists and Allosteric Enhancers of Human TRH Receptor: Validation Screen for Agonists (AID 493127;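 active means calcium activation more than 3 SD above the typical response in the agonist read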); settings: TRH receptor agonist cell assay; at 2 µM; active compounds read high
# In short: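 TRHR cells loaded with fluo-8 calcium dye; FDSS kinetic fluorescence (Ex 480/Em 530) read at 1 s/cycle after 23 nL compound addition. Agonist-mode calcium response recorded before the 10 nM TRH (EC20) addition.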
# [25] = biological target: Galactokinase (Homo sapiens) (UniProt P51570); assay: qHTS Validation Assay for Inhibitors of Human Galactokinase (GALK) (AID 493189)
# In short: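 Inhibition was measured as remaining ATP, detected by luciferase luminescence after a 1 h room-temperature reaction. Final conditions: 5 nM GALK, 100 uM galactose, 35 uM ATP, pH 8.0 HEPES buffer.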
# [26] = biological target: Voltage-gated inwardly rectifying potassium channel KCNH2 (Homo sapiens) (UniProt Q12809); assay: qHTS Assay for Small Molecule Inhibitors of the Human hERG Channel Activity (AID 588834);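 further: potency means the concentration at half of the fitted maximal effect; lower thallium flux fluorescence means stronger hERG block; nearly all actives have a fitted effect of over 50% in size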
# In short: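 Kinetic FDSS fluorescence; U2OS + hERG BacMam (~100 virus particles/cell); FluxOR Tl+ flux; ~10 min cpd; AC50 (Hill).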
compound,measurement,setting,value
CCOC(=O)c1c(-c2ccccc2)oc2ccc(O)cc12,Potency,[1],inactive
CCC(=O)N(CCC(c1ccccc1)c1ccco1)Cc1cccs1 (configuration not stated),Potency,[1],inactive
N#Cc1c(-c2ccccc2)no[n+]1[O-],Potency,[2],0.398 µM (active)
same,outcome,[3],inactive
same,Potency,[4],> 46 µM
same,Potency,[5],inactive
same,Potency,[6],inactive
same,outcome,[7],inactive
same,Potency,[8],3.98 µM (active)
same,outcome,[9],inactive
same,outcome,[10],inactive
same,outcome,[11],inactive
same,outcome,[12],inactive
same,Potency,[13],inactive
same,outcome,[14],inactive
same,Potency,[15],10 µM (active)
same,Potency,[16],12.6 µM (active)
same,Potency,[17],14.1 µM (active)
same,Potency,[18],10 µM (active)
same,Potency,[19],11.2 µM (active)
same,outcome,[20],inactive
same,Potency,[21],inactive
same,outcome,[22],inactive
same,outcome,[23],inactive
same,activation,[24],0.688%
same,outcome,[25],inactive
same,Potency,[26],5.01 µM (active)

# From PubChem BioAssay (NCATS)
